Assay outcomes (PubChem)
Pf Dd2 inh: Plasmodium falciparum Dd2 growth inhibition; Potency, µM (titrated, usually from 28.9 µM), usual class: inhibitors; 4.3% of 120,000 active; P. falciparum Dd2 growth, SYBR Green, 72 h; active = well fitted inhibition curve with a large enough effect; note: nearly all actives have a fitted effect of over 65% in size
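Readout: SYBR Green fluorescence, 485 nm excitation, 535 nm emission, after ~16 h lysis at 37C. Before that, Dd2-infected red cells (2.5% hematocrit) grew 72 h with compound, 29 uM top final concentration.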
A number is an active result; [ ] = dose if it differs, or a comment. The full list was thinned out, with hits kept by preference.

For CN1CCC(Oc2nccnc2N2CCc3ccccc32)C1 (stereo not drawn) the results were Pf Dd2 inh 2.8µM.
`COc1ccc(Nc2cnc3ccc(N4CCOCC4)nn23)cn1` gave Pf Dd2 inh inactive.
For Cc1ccc(OCC(=O)N2CCCCCC2c2nc(C)no2)cc1 (stereo not drawn) the results were Pf Dd2 inh inactive.
`COc1cc(C2C(C(=O)OCC(C)C)=C(C)N=C3SCCC(=O)N32)ccc1OCc1ccccc1` (stereo not drawn) gave Pf Dd2 inh inactive.
Cc1cnc(CCNC(=O)c2ccc(C#N)cc2)n1C1CCC1 was read as Pf Dd2 inh inactive.
CCOC(=O)c1cnc2c(ccc3ccccc32)c1Nc1ccc(OC)c(OC)c1 was read as Pf Dd2 inh 3.5µM.
Screening COc1ccccc1NC(=O)Cn1c(=O)n(Cc2ccccc2)c(=O)c2c3c(sc21)CN(C(C)=O)CC3 returned Pf Dd2 inh inactive.
COC(=O)[C@@H]1Cc2c([nH]c3ccccc23)[C@H]2C[C@H](NCCN3CCOCC3)C[C@@H](c3ccc(F)cc3)N21 was read as Pf Dd2 inh 11.2µM.
`CC(=O)N1CCN(c2ncnc3c2CN(c2ccc([N+](=O)[O-])cc2)C(=O)N(C)C3)CC1` gave Pf Dd2 inh inactive.
`Cc1cn2cc(C(=O)NCc3cn4c(n3)SCC4)ccc2n1` gave Pf Dd2 inh inactive.
Screening COc1ccc(NC(=O)c2c(OC)cc(=O)n3c2CCCC3)c(C)c1 returned Pf Dd2 inh inactive.
`O=C1NCN(Cc2ccc(Cl)cc2)C12CCN(Cc1ccc(C(F)(F)F)cc1)CC2` gave Pf Dd2 inh inactive.
For COc1ccc(CNC(=O)Cn2c(=O)oc3cc(S(=O)(=O)N4CCC(C)CC4)ccc32)cc1 the results were Pf Dd2 inh inactive.
`COc1ccc(N2C(=O)CSC23C(=O)N(Cc2ccccc2F)c2ccccc23)cc1Cl` (stereo not drawn) gave Pf Dd2 inh inactive.
`CN(C)c1ccc2nnc(-c3cc(C(=O)N(C)c4ccccc4)ccn3)n2n1` gave Pf Dd2 inh inactive.
`COc1ccc(NC(=O)Cn2nc3n(c2=O)CCCCC3)cc1` gave Pf Dd2 inh inactive.
`CCCOC1CCCN(C(=O)c2ccc3nc(-c4ccc(F)cc4)cn3c2)C1` (stereo not drawn) gave Pf Dd2 inh inactive.
Screening CN(Cc1ccc(Cl)cc1)Cc1ccccc1C(F)(F)F returned Pf Dd2 inh inactive.
Screening CC(=O)c1ccc(N2CCN(C(=O)CCCCn3c(=O)[nH]c4ccccc4c3=O)CC2)cc1 returned Pf Dd2 inh 5.6µM.
For O=C(CSc1nc2ccccc2c2nc(-c3ccccc3)nn12)Nc1ccc(Br)cc1 the results were Pf Dd2 inh inactive.
Screening COc1ccccc1C1CNC(=O)c2nc(CCN3CCC(C)CC3)[nH]c2C1 (stereo not drawn) returned Pf Dd2 inh inactive.
For CCCn1c(C)cnc1CC1CCN(C(=O)c2c(C)noc2C)CC1 the results were Pf Dd2 inh inactive.
For CCOc1ccc(NC(=O)c2c(NCc3cccnc3)sc3c2CCC(C)C3)cc1 (stereo not drawn) the results were Pf Dd2 inh inactive.
CCNC(=O)CCC[C@@H]1[C@H]2CCCN3CCC[C@@H](CN1C(C)=O)[C@@H]23 was read as Pf Dd2 inh inactive.
For O=C(NCCCn1ccnc1)c1cnc2c(c1)N(C(=O)CCc1ccccc1)CCC2 the results were Pf Dd2 inh inactive.
`CN(C)c1ccc(-c2nnnn2[C@H]2CO[C@H]3[C@@H]2OC[C@@H]3NS(=O)(=O)c2ccc3ccccc3c2)cc1` gave Pf Dd2 inh inactive.
For CC1CN(C(=O)N2CCC(C(=O)NCCC3=CCCCC3)CC2)c2ccccc2O1 (stereo not drawn) the results were Pf Dd2 inh inactive.
For COCCNC(=O)c1ccc(OC2CCN(CCC(C)c3ccc(C)o3)CC2)c(Cl)c1 (stereo not drawn) the results were Pf Dd2 inh 4.47µM.
For O=S(=O)(c1ccccc1)c1nnn2c1nc(NC1CC1)c1ccccc12 the results were Pf Dd2 inh inactive.
COc1cccc(Cn2c(=O)n(CC3CCC(C(=O)N4CCOCC4)CC3)c(=O)c3sccc32)c1 (stereo not drawn) was read as Pf Dd2 inh 8.9µM.
`CNC(=O)CC1C(=O)NCCN1C(=O)c1cc(COc2ccccc2)[nH]n1` (stereo not drawn) gave Pf Dd2 inh inactive.
Screening Cc1cc(C)c(CNC(=O)c2nc(-c3cccc(N4CCOCC4)c3)cc3[nH]ccc23)c(=O)[nH]1 returned Pf Dd2 inh 8.91µM.
For O=C(Cc1ccsc1)N1CC(c2nnc(-c3ccncc3)o2)C2(CCOCC2)C1 (stereo not drawn) the results were Pf Dd2 inh inactive.
Cc1ccc(C2C=C(c3ccc(Cl)cc3)Nc3nc(NS(=O)(=O)c4ccccc4)nn32)cc1 (stereo not drawn) was read as Pf Dd2 inh inactive.
Screening CNC(=O)[C@@H]1C[C@@H](O)CN1C1CCN(C(=O)Cn2c(=O)oc3ccccc32)CC1 returned Pf Dd2 inh inactive.
`CCOc1ccccc1NC(=O)CSC1=Nc2ccccc2C2=NC(CC(=O)NC3CCCCC3)C(=O)N12` (stereo not drawn) gave Pf Dd2 inh 11µM.
O=C(CC1CCCCN(Cc2ccccc2)C1=O)NC1CC1 (stereo not drawn) was read as Pf Dd2 inh inactive.
Screening CN1CCCCCCN(S(=O)(=O)c2cccc(F)c2)[C@H]2CCC[C@H]2C1=O returned Pf Dd2 inh 2.51µM.
Screening O=C(Cc1c[nH]c2ccccc12)N1CCC(Cc2nc(-c3ccccc3)n[nH]2)CC1 returned Pf Dd2 inh inactive.
COc1ccc(NC(=O)c2cc3c(C)nn(-c4ccccc4)c3s2)c(OC)c1 was read as Pf Dd2 inh inactive.
O=C1CCN(C(=O)COc2ccccc2)CCCC(CO)CCN1 (stereo not drawn) was read as Pf Dd2 inh inactive.
`COc1ccc(NC(=O)c2sc3nc4c(c(-c5ccc(OC)cc5)c3c2N)C(=O)CC(C)(C)C4)cc1` gave Pf Dd2 inh 1µM.
For CC(=O)N1CCC(NC[C@H]2O[C@H](Cc3cc(COc4ccccc4)on3)CC[C@@H]2O)CC1 the results were Pf Dd2 inh inactive.
For COc1ccc(CCc2nc3nccc(-c4ccc(F)cc4)n3n2)cc1OC the results were Pf Dd2 inh inactive.
Cc1cccc(Cn2nc(-c3cccnc3)nc2C2(C(N)=O)CC2)c1 was read as Pf Dd2 inh inactive.
CCOC(=O)C1CCN(C(=O)Cc2cccn2-c2cccc(Cl)c2)CC1 was read as Pf Dd2 inh inactive.
Screening COc1ccc(C2C=C(c3ccccc3)Nc3nc(NC(=O)/C=C/c4ccccc4OC)nn32)cc1 (stereo not drawn) returned Pf Dd2 inh 10µM.
For COc1ccc(CCNC(=O)c2c(Nc3ccccc3C)sc(C(=O)c3ccccc3)c2N)cc1OC the results were Pf Dd2 inh inactive.
CC(C)c1noc([C@@H]2C[C@H]3C(=O)NCCCCCCN(C(=O)c4cccc(C#N)c4)[C@H]3C2)n1 was read as Pf Dd2 inh inactive.
`COCCNC(=O)c1ccc2c(c1)C1(CCN(C)C1)CN2Cc1csc(C)n1` (stereo not drawn) gave Pf Dd2 inh inactive.
CN(CC1CCOC1)C(=O)Nc1ccc(F)cc1 (stereo not drawn) was read as Pf Dd2 inh inactive[5.79 µM].
For COc1ccc(NC(=O)CSc2cc(-c3ccccc3)nc(C)n2)cc1 the results were Pf Dd2 inh inactive.
For Cc1ccc2ncc(S(=O)(=O)c3ccccc3)c(N3CCCCC3C)c2c1 (stereo not drawn) the results were Pf Dd2 inh 10µM.
O=C(CCc1cc2n(n1)CCCNC2)Nc1ccc(-n2cncn2)cc1 was read as Pf Dd2 inh inactive.
CCNC(=O)CCc1c(CC)nn(-c2ccc(OC)cc2)c1Oc1cccc(F)c1 was read as Pf Dd2 inh inactive.
